Screens (PubChem BioAssay)
Most compounds without a hit are left out; they make up all but 8% or so of the library.
Lassa entry = Lassa virus entry inhibition. Lassa virus pseudotyped entry inhibition, cell-based qHTS. Potency, µM (series often up to 49.2 µM), without a hit: at the top dose activity change, negative = inhibition, most hits filed as inhibitors. hit rate 4.1% among 18,000
MARV entry inh = blocks Marburg virus binding or cell entry; Marburg virus pseudotype entry/binding inhibition, cell-based; Potency, µM (titrated, usually from 49.2 µM), inactives show at the top dose activity change, negative = inhibition, hits mostly inhibitors; hit rate 6.5% among 18,000; AID 720532
An asterisk follows results filed as active; ? = inconclusive; nt = not tested or not shown; ! = not active in a repeat; [ ] = dose if it differs, or a comment. Calls follow the shape of the full dose curve; tested in HEK293 cells. % is scaled to controls: 0 for no effect and ±100 for the full control effect; potency is read from the fitted curve at half-maximal effect.

SMILES	Lassa entry	MARV entry inh
CCC[C@H]1CN(c2ccc(OC)cc2)C(=O)[C@H]1CC(=O)NC	-13.6%	?
CN1CCc2cc3c(cc2[C@@H]1O)OCO3	-1.6%[17.8 µM]	-24.3%[17.8 µM]
COc1cccc(CN2CCCC(c3nc(-c4ccncc4)ncc3-c3ccccc3)C2)c1O (stereo unspecified)	-29.8%	11.2µM*
c1ccc(C(NCCNC(c2ccccc2)c2ccccc2)c2ccccc2)cc1	12.6µM*	7.08µM*
COC(=O)C(C(=O)OC)[C@@H]1O[C@@]23COC=C[C@]2(C)[C@@H]3c2ccccc21	3.1%[8.59 µM]	?
Cc1ccccc1C(OCCN(C)C)c1ccccc1 (stereo unspecified)	-24.3%	?
Fc1ccc(C(c2ccc(F)cc2)N2CCN(C/C=C/c3ccccc3)CC2)cc1	31.6µM*!	2.51µM*
CCOC(=O)Nc1ccc2c(c1)N(C(=O)CCN1CCOCC1)c1ccccc1S2	-11.9%[17.8 µM]	18.3%[17.8 µM]
COc1cc(/C=C/C(=O)O)cc(OC)c1OC	2.8%	2.0%
COC(=O)C1=C(C)N(Cc2ccccc2)C(=O)NC1c1cccc(C(F)(F)F)c1 (stereo unspecified)	5.1%[8.59 µM]	16.7%[8.59 µM]
C=C1CCC2C(C)(CO)C(O)CCC2(C)C1C/C=C1\C(=O)OCC1O (stereo unspecified)	?	11.2µM*
CC(C)[C@@H]1NC(=O)[C@@H](Cc2ccccc2)NC(=O)[C@H](CC(=O)O)NC(=O)CNC(=O)[C@H](CCCN=C(N)N)NC1=O	-19.3%	-13.6%
C[N+]1(C)CCC(OC(=O)C(O)(c2ccccc2)C2CCCC2)C1 (stereo unspecified)	?	7.8%
CCC1CN2CCC1CC2C(O)c1ccnc2ccc(OC)cc12 (stereo unspecified)	?	20µM*
Cc1cc(C)cc([C@H]2C[C@]34CN(Cc5ccccc5)[S+](=O)([O-])[C@@H]3C[C@@H]2O4)c1	-19.6%	-14.8%
CC(C)(C)c1ccc(O[C@@H]2[C@H](O)CO[C@@H]2C=CC#Cc2ccccc2)cc1	-28.4%[8.59 µM]	-9.0%[8.59 µM]
Cc1ccc(S(=O)(=O)/C=C\C#N)cc1	15.8µM*	10µM*
CC(=O)[C@H](CC(C)C)NC(=O)[C@@H](CC(C)C)NC(=O)[C@H](CC(C)C)NC(=O)OCc1ccccc1	0.316µM*	-86.8%
Cc1ccc(S(=O)(=O)N2CCCN(S(=O)(=O)c3ccccc3Br)CC2)cc1	nt	35.1%
O=C(O)c1ccc2[nH]cc(CCCCN3CC=C(c4ccccc4)CC3)c2c1	-3.6%	?
c1ccc2sc(-c3cc4c(c(OC5CCOC5)c3)OCCN(Cc3cccn3-c3nccs3)C4)nc2c1 (stereo unspecified)	-4.8%	0.355µM*
CCCCC[C@@H](O)C1C(=O)OC(C)[C@H](O)/C=C/C=C/C=C/C=C/C=C(\C)C(O)C(O)C(O)C[C@H](O)C[C@H](O)C[C@H](O)C[C@H](O)C[C@@H]1O (stereo partly specified)	-5.2%	15.8µM*!
CC(=O)OC[C@H]1O[C@H](CC=NOC[C@@H](O)[C@H]2O[C@@H]3OC(C)(C)O[C@H]3[C@@H]2O)C=C[C@H]1OC(C)=O	-4.6%[8.59 µM]	?
C=C[C@@H]1C[C@@H](C=C)OP(=O)(O[C@@H](C=C)[C@@H](C)C(=O)OC)O1 (stereo partly specified)	8.7%	-24.2%
CCCCCC(=O)N1C[C@H](n2cc(-c3ccc(F)cc3)nn2)[C@@H](O)C[C@H]1c1ccc(C)cc1	-4.7%	-20.8%
SMILES	Lassa entry	MARV entry inh
O[C@@H]1C[C@H](c2ccccc2)N(Cc2cccs2)C[C@@H]1n1cc(C2CC2)nn1	9.7%	26.0%
CC(C)(C)N1C(=O)[C@@H]2[C@H]3[C@H](O)[C@H](O)CC(=NOCc4ccccc4)[C@H]3CC[C@H]2C1=O	-3.3%[8.59 µM]	-9.5%[8.59 µM]
CN1CCC(=C2c3ccccc3CCc3sccc32)CC1	22.4µM*!	11.2µM*
O=S(=O)(O)c1cc(N=C=S)ccc1/C=C/c1ccc(N=C=S)cc1S(=O)(=O)O	33.9%	-3.1%
COc1ccc(O[C@H]2C=C[C@@H](c3ccccc3)O[C@H]2COC(=O)CCC(C)=NO[C@H](C)c2cn([C@H](CO)Cc3ccccc3)nn2)cc1	-11.2%[8.59 µM]	-8.6%[8.59 µM]
O=C1[C@@H]2[C@H]3[C@H](O)[C@H](O)CC(=NOC[C@@H](O)COCc4ccco4)[C@@H]3CC[C@H]2C(=O)N1C1CCCCC1	0.6%[8.59 µM]	-22.0%[8.59 µM]
C=CCOC(=O)N[C@H](c1ccc(-c2ccccc2)cc1)[C@H](C)C=CCC(=O)OC	nt	-3.8%[8.59 µM]
CC(C)CN1Cc2cc(Br)ccc2Oc2ccc(Cl)cc2S1(=O)=O	-9.6%	?
